We go through 14 molecules from the supplement of paper PMC10127200.

Where a name gives a salt, the structure may show the parent alone.

The test system of this test is 786-O. Nature of the test: Euclidean distance of Cell Painting phenotypic profile (signed KS, 77 features) to DMSO centroid (dimensionless distance); 5 or 10 uM (library dependent); higher = stronger phenotypic change vs DMSO (phenoactivity). To be noted: 48 h. The method, boiled down:
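Stained cells were imaged confocally at 20X with 9 fields per well, after 48 h of exposure to library compounds at 10 or 5 uM (set by library; 0.1% DMSO final). The cells were five cancer lines and a healthy fibroblast line. From the images, Harmony extracted 77 features, each expressed as a signed Kolmogorov-Smirnov statistic relative to same-plate vehicle wells. Phenoactivity is measured as Euclidean distance to the median vehicle profile, using plate-position-corrected, correlation-weighted profiles averaged across replicates at the top dose.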
For `O=C(O)c1ccccc1C(=O)Nc1ccc(S(=O)(=O)Nc2nccs2)cc1` [Phthalylsulfathiazole], the Euclidean distance is 1.08.
For `OCCOc1ccc(/C(=C(/CCCl)c2ccccc2)c2ccccc2)cc1` [Ospemifene], the Euclidean distance is 0.936.
To `CN1C2CCCC1CC(NC(=O)c1nn(C)c3ccccc13)C2` (centres undefined) [Granisetron] belongs 1.06; to `CC1=Nc2ccc(Cl)cc2S(=O)(=O)N1` [Diazoxide], 1.25.
`Cn1cc(/C=C/C(=O)c2cccc(F)c2)cc1/C=C/C(=O)NO` registered an Euclidean distance of 1.27.
`CCCc1nc(C)c2c(=O)nc(-c3cc(S(=O)(=O)N4CCN(CC)CC4)ccc3OCC)[nH]n12` [Vardenafil HCl Trihydrate] had an Euclidean distance of 1.18.
Regarding `COc1ccc(S(=O)(=O)N(C(C)=O)c2ccccc2/C=C/c2cc[n+]([O-])cc2)cc1`, the Euclidean distance is 2.93.
The result for `O=C(CCCCCCNC(=O)c1cnc(N(c2ccccc2)c2ccccc2Cl)nc1)NO` [Citarinostat (ACY-241)] reads 1.92; that for `CC[C@@H](Nc1c(Nc2cccc(C(=O)N(C)C)c2O)c(=O)c1=O)c1ccc(C)o1`, 1.24.
Turning to `CC(C)[C@H](C(=O)Nc1ccc(C(=O)NO)cc1)c1ccccc1`, the Euclidean distance came out at 3.25.
As to `Nc1cccc2c1C(=O)N(C1CCC(=O)NC1=O)C2=O` (centres undefined) [Pomalidomide], the Euclidean distance came to 0.929.
Molecule `Nc1nc(N)c2nc(-c3cccc(O)c3)cnc2n1` returned an Euclidean distance of 0.828.
To `CC(=O)OCC1=C(C(=O)O)N2C(=O)[C@@H](NC(=O)Cc3cccs3)[C@H]2SC1` [Cephalothin] belongs 1.38; to `COc1ccc(-c2ccc3c(N4CCOCC4)nc(N4C[C@@H](C)O[C@@H](C)C4)nc3n2)cc1CO`, 1.93.
